Screens (PubChem)
Rows were chosen to be rich in hits. Some 0.53% of all compounds tested hit in one or more screens of this group.
Giardia killer = kills Giardia lamblia. Giardia lamblia trophozoite viability. activity change, % at 7.66 µM, hits read low. 340,000 compounds, 0.15% hits. AID 540267; in the data active means activity change below about -80%; inconclusive means between about -30% and that limit;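 further: parasites exposed to compound for two days anaerobically before the ATP read; on the % scale 0 is the no-effect control and ±100 the full control effect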
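Killing of trophozoites was scored by loss of ATP luminescence after a 48 hrs anaerobic exposure to compounds at 37 deg C, using 100 cells per well.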
CCT modulator = modulators of cytosolic chaperonin (CCT/TRiC) activity | purified chaperonin ATPase assay, HTRF ADP detection, 30 min | activity change, % (test concentration not listed), hits read low | 360,000 compounds, 0.3% hits; in the data active means activity change below about -30%; further: on the % scale 0 is the no-effect control and ±100 the full control effect
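Enzyme 40 or 20 nM (batch-dependent) in Tris pH 7.4/KCl/MgCl2/DTT; cpd 76 uM single point; ATP 10 uM; 30 min 37 °C; Transcreener ADP HTRF detection, 30 min RT; ratio 665/615.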
Rango release inh = inhibitors of RanGTP-induced Rango-importin beta complex dissociation; 340,000 compounds, 0.071% hits; Biochemical FRET Rango-importin beta, RanGTP-induced dissociation; Potency, µM (series often up to 46.1 µM), without a hit: at the top dose activity change, negative = inhibition; AID 540253; further: potency means the concentration at half of the fitted maximal effect; % of control where 0% means no effect; nearly all actives have a fitted effect of over 45% in size
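Compounds preincubate 5 min with complex of recombinant Rango and importin beta in PBS with 1 mM DTT. Ran (0.6 uM) loaded with 2 mM GTP plus 0.2 uM RCC1 starts dissociation; FRET is recorded 45 min later.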
Rango complex inh = inhibitors of Rango-importin beta complex formation; Rango CFP/YFP FRET sensor + importin beta, 45 min; Potency, µM (top dose mostly 92.2 µM), inactives show at the top dose inhibition of complex formation; 340,000 compounds, 0.031% hits; AID 540263;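 further: potency means the concentration at half of the fitted maximal effect; 0% = DMSO wells and 100% = buffer wells lacking importin beta; nearly all actives have a fitted effect of over 15% in size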
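Inhibition scored from the CFP 486 nm/YFP 530 nm FRET ratio 45 min after adding 0.125 microM importin beta to 50 nM Rango biosensor preincubated 5 min with compound (room temperature, PBS with DTT, Tween-20, BSA). No-importin wells as positive control.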
MmCpn inh = blocks the Methanococcus maripaludis chaperonin Mm-Cpn | purified Mm-Cpn ATPase, ADP Transcreener TR-FRET | Potency, µM (doses to about 76.9 µM), without a hit: top-dose activity, negative = inhibition, most hits filed as inhibitors | 330,000 compounds, 0.031% hits | AID 504842; active means well fitted inhibition curve with a large enough effect; inconclusive means small, poorly fitted or top-dose-only effect; further: potency means the concentration at half of the fitted maximal effect; on the % scale 0 is the no-effect control and ±100 the full control effect; nearly all actives have a fitted effect of over 80% in size
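Eu-cryptate anti-ADP/ADP-d2 competition gives a ratio inversely related to ADP. Enzyme at 25 nM was pre-exposed to compound for 10 min, then given 10 uM ATP for 30 min, 37°C throughout.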
* hit, by the source's call; u = inconclusive; x = no result given; [ ] = dose if it differs, or a comment. Unless noted, the call rests on the fitted dose curve.

SMILES	Giardia killer	CCT modulator	Rango release inh	Rango complex inh	MmCpn inh
CCN(CC)S(=O)(=O)c1ccc(N2CCOCC2)c(NC(=O)c2ccccc2)c1	14.7	2.2	-5.4%	-1.2%	0.7%
Cc1ccc([N+](=O)[O-])c2cccnc12	4.9	-1.9	-8.0%	0.0%	-2.0%
Cc1n[nH]c(=S)n1-c1cccc(Cl)c1	11.8	-55.0*	2.3%	3.5%	1.1%
O=[N+]([O-])c1ccc(CN2CCN(c3ccccc3)CC2)o1	-92.1*	-0.4	1.9%	2.1%	1.4%
COc1ccc(S(=O)(=O)N(C(=O)c2ccncc2)c2ccc3oc4c(c3c2)CCCC4)cc1	-0.8	-41.6*	-16.1%	-3.0%	1.4%
CC(O)(C#CCN1CCCCC1)c1ccccc1 (configuration not stated)	12.3	-0.8	26.9%	-0.2%	0.0%
O=C(N/N=C/c1ccncc1)c1sc2ccccc2c1Cl	11.4	-83.6*	1.8%	1.5%	1.9%
CC(=O)Nc1ccc(S(=O)(=O)N2CCN(CC3CC4C=CC3C4)CC2)cc1 (configuration not stated)	-19.9	-42.7*	2.9%	-1.8%	0.8%
CCCN1CCC(NC(=O)CCc2nnc(Cc3cc(OC)ccc3OC)o2)CC1	-15.7	0.7	2.7%	0.0%	0.2%
CCOC(=O)N1CCN(C(=O)c2oc3ccc(S(=O)(=O)N4CCOCC4)cc3c2C)CC1	4.7	0.3	-15.0%	1.8%	-2.2%
O=C(N/N=C\c1ccccc1)c1ccccc1-n1cccc1	-1.5	-0.8	25.9%	0.9%	0.9%
O=[N+]([O-])c1cc2cccnc2c2ncccc12	-87.7*	-3.3	-21.6%	-0.7%	-1.3%
O=[N+]([O-])c1ccc(-c2csc(Nc3ccccc3)n2)cc1	16.3	x	x	x	x
Cc1cccc(C)c1NC(=O)Cn1nnc(-c2ccc(N3CCOCC3)cc2)n1	6.6	-0.5	3.0%	0.1%	-0.9%
CC(Oc1cccnc1[N+](=O)[O-])C(=O)Nc1cccc(Cl)c1 (configuration not stated)	-86.9*	-1.2	-10.1%	-1.6%	1.0%
C/C=C/C(=O)[C@@H](C)[C@@H](/C=C/C[Si](C)(C)C)C(C)C	-26.1	x	x	x	x
C=CCC(O)[C@H](Cc1cnc2ccccc2c1)[C@H](/C=C/CCCC)c1ccccc1 (some centres not stated)	12.3	x	x	x	x
Cc1ccccc1OCc1n[nH]c(=S)n1-c1cccc(Cl)c1	12.1	-0.2	13.3%	-1.3%	-1.6%
COCc1cc(C)nc(SCC(=O)Oc2ccc(Cl)cc2)c1C#N	3.8	-3.5	9.2µM*	u	-8.8%
COc1cc(NC(=O)c2cccs2)c(OC)cc1NC(=O)Cc1ccccc1	8.1	0.3	-12.4%	0.2%	1.1%
CN1CCc2c(sc3c2C(=O)NC(c2ccco2)N3)C1 (configuration not stated)	13.8	-1.1	u	u	-2.2%
Cc1ccccc1OCC(=O)NCC(C)NC(=O)COc1ccccc1C (configuration not stated)	6.8	x	x	x	x
O=C1CN(S(=O)(=O)c2ccc([N+](=O)[O-])cc2)CC(=O)N1	2.8	-51.8*	2.5%	2.2%	-1.9%
CCOc1cccc(C2C=C(c3ccc4c(c3)OCO4)NC(c3cccc(Br)c3)N2)c1O (configuration not stated)	-4.8	x	x	x	x
COc1ccc(OCC(=O)Nc2cc(OC)cc(OC)c2)cc1	5.2	-46.4*	-10.4%	-0.9%	2.5%
SMILES	Giardia killer	CCT modulator	Rango release inh	Rango complex inh	MmCpn inh
N#Cc1nc(N)nc(N2CCCCC2)n1	-21.1	x	x	x	x
Cc1ccc(CNCc2cn[nH]c2-c2ccc(C)cc2)cc1	10.7	x	x	x	x
Cc1ccc2nc(Cl)c(C3CC(c4ccco4)=NN3C(=O)CCCC(=O)O)cc2c1 (configuration not stated)	9.4	-109.4*	-7.7%	-1.6%	1.4%
CCC(C)(C)NC(=O)C(c1ccccn1)N(C(=O)c1csnn1)c1ccc(C)cc1 (configuration not stated)	-0.3	-33.9*	0.4%	-0.2%	-0.7%
Fc1ccc(CNc2ncnc3nc[nH]c23)cc1	-13.0	x	x	x	x
O=S(=O)(NC[C@@H]1CCC[C@H](CNS(=O)(=O)c2c(F)cccc2F)C1)c1ccc2c(c1)OCCO2	x	x	x	x	1.6%
CCCc1cc(=O)oc2cc(OC(=O)CN3C(=O)NC4(CCCC4)C3=O)ccc12	-3.0	-3.8	11.6µM*	u	-8.5%
N#C/C(=C\c1cc(Cl)cc(Cl)c1O)C(=O)NC1CCCCC1	-7.6	-0.3	6.51µM*	u	-2.9%
COc1ccc(OCC(=O)Nc2cccc(OC)c2)cc1	-9.4	-3.0	37.9%	-0.5%	0.4%
CC(=O)Nc1ccc(S[C@@H](CCN2CC[C@H](C(C)(C)C)CCC2=O)c2ccccc2)cc1	13.2	-36.1*	-18.1%	4.1%	-2.0%
c1ccc2[nH]c(NC3=NCCC3)nc2c1	-5.0	-97.6*	-0.6%	0.0%	0.1%
O=C(c1ccncc1)N(c1ccc2oc3c(c2c1)CCCC3)S(=O)(=O)c1cccc([N+](=O)[O-])c1	-24.0	1.9	17.2%	-0.3%	0.9%
Oc1ccc(Cl)cc1C1C=C(c2ccc3c(c2)OCO3)NC(c2cc(Br)ccc2F)N1 (configuration not stated)	-19.8	x	x	x	x
CC1CC=CC2C1C(=O)N(Cc1ccccc1)C2c1ccc2ccccc2c1 (configuration not stated)	2.3	x	x	x	x
Cc1cc(Cl)ccc1NC(=O)CCC(=O)O	11.3	-1.6	-2.7%	-2.1%	3.2%
CC(CC(=O)Nc1ncc([N+](=O)[O-])s1)c1ccccc1 (configuration not stated)	-85.5*	-0.2	-11.1%	0.1%	2.0%
Cc1cc2c(c(=O)o1)C1(C(=O)N(CC(=O)O)c3ccccc31)C(C#N)=C(N)O2 (configuration not stated)	11.7	-1.3	14.6µM*[inhibitor]	u	-2.0%
COc1ccc(C)cc1Nc1c2c(nc3ccccc13)CCC2	26.3	-34.0*	48.3%	9.5%	-0.2%
Cc1ccc(CNC(=O)c2ccc([N+](=O)[O-])o2)cc1	-86.5*	-0.3	12.2%	3.0%	2.9%
COC(=O)c1c(NC(=O)CS(=O)(=O)c2ccc(C)cc2)sc2c1CCCCC2	-29.7	x	x	x	x
COc1ccc(-c2cn3c(C)c(C(=O)Nc4ccncc4)sc3n2)cc1	2.3	-2.6	-22.5%	u	44.7µM*
Cc1nc(-c2ccc(NC(=O)c3ccco3)cc2)cs1	-98.1*	-2.9	-7.4%	-0.1%	-1.9%
Cc1cc2c(=Cc3ccc(N(C)C)cc3)c3ccccc3n2[n+]1C	-11.0	-45.0*	-0.1%	1.3%	x
CCOC(=O)c1c(C2COc3ccccc3O2)csc1N (configuration not stated)	-0.3	-40.6*	-7.3%	2.2%	0.7%
